Data published in the supplement of paper PMC12636033.
± gives the standard deviation of the averaged measurements. Whole data set: some 33,000 sequences, median “E-score (rank enrichment, -0.5 to 0.5)” near -0.0043, cut for the highest 2% near 0.24. The full list was thinned out, with the highest values kept by preference.

Tested on: 2Sp-muMax20 (muMax20 with two 2,6-bis(methyl)pyridine Cys staples)
Assay: PBM 8-mer E-score (E-score (rank enrichment, -0.5 to 0.5)); higher = stronger preferential binding
Procedure: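 Protein binding microarray (universal PBM chip covering all 10-mers in fixed probe flanks) with chemically synthesized human Max(13-93) bHLH-LZ analogs (not full-length Max) bearing noncanonical residues (hArg, Tha, Aib, Nle at 65) and aromatic Cys staples. Read-out per 8-mer (and its reverse complement): E-score (rank-based enrichment, -0.5 to 0.5) and Z-score of median probe intensity.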

Sequence	PBM 8-mer E-score
CGGTGAAC	0.0144 ± 0.098
GCACATAA	0.121 ± 0.02
CGAAGAAA	0.223 ± 0.059
GACTAGCA	0.102 ± 0.099
AGATGTTG	-0.146 ± 0.015
ACAATAAC	0.0634 ± 0.07
GAGGTACA	-0.0106 ± 0.013
ACCGAAAA	-0.0179 ± 0.15
ATCTAGTC	-0.00402 ± 0.0038
CATACTAC	0.0746 ± 0.039
ACCCCTTC	0.273 ± 0.015
ATCAATGG	0.0872 ± 0.022
AATAATGG	0.126 ± 0.043
AAACCTGA	-0.0739 ± 0.087
AGATAAAC	0.00083 ± 0.061
CGCGAGGC	-0.0315 ± 0.0085
AGAACGGA	-0.258 ± 0.028
CCAGAGCC	0.0426 ± 0.067
CTGGTGTA	-0.00226 ± 0.005
CATATTGG	0.251 ± 0.0054
CGTAATAG	0.118 ± 0.1
ATTTCGTG	0.166 ± 0.031
TTTATAAA	0.246 ± 0.074

Sequence	PBM 8-mer E-score
AAGCGTGG	0.0965 ± 0.049
AGAAGCGA	-0.0304 ± 0.05
CAAATGAC	-0.036 ± 0.036
AGAGTCGC	0.0183 ± 0.052
AACGCGCT	-0.0289 ± 0.021
AGACCCCA	0.284 ± 0.052
ACACCGAG	-0.219 ± 0.031
ACGCACGT	0.277 ± 0.0066
CGGAATTC	-0.121 ± 0.019
ATGGTAAT	0.0649 ± 0.056
TCCAACGA	-0.0483 ± 0.18
GACAATAC	0.144 ± 0.15
CTGGCAAA	-0.0382 ± 0.063
AATTATGC	0.202 ± 0.025
AACCACGA	0.118 ± 0.035
CCCAGCTC	-0.0772 ± 0.05
AACGCGTG	0.13 ± 0.022
CAACGCCG	-0.168 ± 0.12
ACATGTTG	0.268 ± 0.089
AGCGATGC	-0.00497 ± 0.044
ATTTATGA	0.149 ± 0.03
AAGCATGT	0.208 ± 0.059
CCTCTTAA	0.0544 ± 0.11

Sequence	PBM 8-mer E-score
AGTACACA	0.196 ± 0.098
CCACGTTC	-0.0572 ± 0.027
AATTCCCC	0.123 ± 0.015
TCATATAA	0.227 ± 0.045
AGACAATG	0.00664 ± 0.0054
ATGCATAC	0.258 ± 0.12
CGAGCGTC	-0.00097 ± 0.042
CTCATTAA	0.273 ± 0.031
CGGTTACG	-0.19 ± 0.072
AAGAGACA	0.252 ± 0.042
ATAAGGGA	0.102 ± 0.04
ATAAAAAC	0.116 ± 0.046
CGCGCCAC	0.0139 ± 0.054
GGGCAAAC	-0.0742 ± 0.046
CTCTTCCC	-0.062 ± 0.011
CCACGTTA	0.252 ± 0.044
ATCACATG	0.305 ± 0.021
CATGCACA	0.251 ± 0.033
CTATGAGC	-0.0207 ± 0.088
CGCAGTGA	-0.145
GCCATTCC	-0.155 ± 0.069
ATGAGGGG	0.24 ± 0.05
CGCGACTC	0.0134 ± 0.05

Sequence	PBM 8-mer E-score
CGGGATAG	-0.0726 ± 0.029
AGATTGCA	0.0232 ± 0.053
GAAATGCA	0.135 ± 0.11
GGTGCGAA	0.0856 ± 0.053
CTGCCCAA	-0.0288 ± 0.022
AATAGTAG	0.0793 ± 0.083
ACAGATGG	0.0291 ± 0.022
AATGAATA	0.259 ± 0.064
CTAAGGTC	-0.029 ± 0.12
AGGGCGAG	0.00325 ± 0.014
GCCCCCCC	-0.1861 ± 0.0003
GTACCATA	-0.00352 ± 0.14
AAATCCAA	0.0276 ± 0.05
ACTGAACG	-0.181 ± 0.086
ATGATGTC	0.14 ± 0.091
ATGATAGC	0.278 ± 0.023
ACACTATA	0.0551 ± 0.059
AGTCACGG	-0.147 ± 0.052
CCACGTGC	0.431 ± 0.00066
ATCAATCG	0.16 ± 0.038
TACCCTGA	0.0285 ± 0.0041
AGCGGGGC	-0.0319 ± 0.078
ATGCAATA	0.246 ± 0.0094
